In PubChem BioAssay (Tox21) one finds Potency and outcome data, which are given here for 21 compounds.

Where “and” joins values, the source holds several entries; their conditions need not be identical. Identical values can stand only once. Results filed as inconclusive are left out. A structure can be active in one record and inactive in another. Calls of active or inactive are those of the source. Unless noted, calls follow the shape of the dose curve; as a rule, active = well fitted curve in the direction sought with a large enough effect in the repeat runs; inconclusive = weak or mixed curves; inactive = no such curve, though single readings can be large; an effect the other way counts as inactive or inconclusive.

Test [1] can be described thus: qHTS assay for small molecule agonists of the p53 signaling pathway (AID 651631; calls by dose curve; also: nearly all actives have a fitted effect of over 15% in size). To be noted: HCT-116 p53RE-bla reporter, beta-lactamase FRET ratio, 16 h; series mostly up to 73.3 µM. Summed up: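 Testing took place in human colorectal HCT-116 cells with stable p53RE-driven beta-lactamase. After 16 h of compound exposure at 37 °C, a FRET substrate was added and fluorescence recorded 2 h later.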
A general note: In qHTS, concentration-response curves come from the screen itself.

Test [2] can be described thus: qHTS assay for small molecules that induce genotoxicity in human embryonic kidney cells expressing luciferase-tagged ATAD5 (AID 651632). Also: nearly all actives have a fitted effect of over 15% in size. To be noted: HEK293T ATAD5-luciferase induction, 16 h; series mostly up to 83.3 µM. The method, boiled down: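 Cells were seeded at 2,000 per well, dosed with compound, and incubated 16 hr at 37C in 5% CO2. Luciferase activity was then quantified after a 30 min room-temperature incubation with Amplite.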

A short description of test [3]: qHTS assay for small molecule agonists of the p53 signaling pathway - cell viability (AID 651633; calls by dose curve; also: nearly all actives have a fitted effect of over 30% in size; also: potency is read from the fitted curve at half-maximal effect). To be noted: p53RE-bla HCT-116 viability, ATP luminescence, 16 h; series mostly up to 83.3 µM. The method, boiled down: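 p53RE-bla cells were treated with compound for 16 hours at 37 C. Cytotoxicity was then measured as CellTiter-Glo luminescence after 30 min at room temperature.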

The nature of test [4]: qHTS assay for small molecules that induce genotoxicity in human embryonic kidney cells expressing luciferase-tagged ATAD5 - cell viability (AID 651634; calls by dose curve; also: nearly all actives have a fitted effect of over 25% in size). The settings on record: HEK293T ATAD5-luc cells viability, CellTiter-Fluor, 15.5 h; series mostly up to 83.3 µM. Summed up:
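Cells (HEK293T, luciferase-tagged ATAD5) are seeded at 2,000 per well, dosed with compound or DMSO vehicle, and incubated 15.5 hr at 37C and 5% CO2. CellTiter-Fluor is added for 30 min before fluorescence is measured.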

Test [5] can be described thus: qHTS assay for small molecule disruptors of the mitochondrial membrane potential - cell viability (AID 720634; calls by dose curve; also: nearly all actives have a fitted effect of over 20% in size; also: potency is read from the fitted curve at half-maximal effect). The settings on record: HepG2 viability, ATP luminescence (CellTiter-Glo), 1 h; series mostly up to 83.2 µM. The method, boiled down: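 Cytotoxicity was measured by ATP quantitation in HepG2 wells that had first been treated with compound for 1 hr and stained with m-MPI dye; CellTiter-Glo incubation was 30 min at room temperature.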

The nature of test [6]: qHTS assay for small molecule disruptors of the mitochondrial membrane potential (AID 720635). Also: potency is read from the fitted curve at half-maximal effect. The settings on record: HepG2 mitochondrial membrane potential, Mito-MPS dye ratio; series mostly up to 83.2 µM. Summed up:
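HepG2 cells exposed to compound 1 hr at 37C, then Mito-MPS dye 30 min. Ratio read of aggregate (540/590 nm) versus monomer (490/535 nm) fluorescence.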

Test [7] can be described thus: qHTS assay to test for compound auto fluorescence at 590 nm (red) in HepG2 cells (AID 720674). To be noted: HepG2 autofluorescence, red 540/590 nm, 1 h; series mostly up to 91.3 µM. Summed up: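 HepG2 cells, 2,000 per well in MEM with 10% FBS, attached overnight at 37 C, then got 23 nL compound or DMSO. After 1 hr at 37 C, 5% CO2, red fluorescence was read at 540/590 nm against Rose Bengal sodium as reference.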

Test [8] in a line: qHTS assay to test for compound auto fluorescence at 535 nm (green) in HepG2 cells (AID 720675). The settings on record: green autofluorescence 485/535 nm, 1 h; series mostly up to 91.3 µM.
The nature of test [9]: qHTS assay to test for compound auto fluorescence at 460 nm (blue) in HEK293 cells (AID 720678). To be noted: blue autofluorescence 405/460 nm; series mostly up to 91.3 µM. Summed up: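 Triamterene serves as the blue fluorophore standard. Compound signal at 405/460 nm is read in HEK293 wells (2,000 cells, 10% dialyzed FBS) after overnight treatment at 37C.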
Test [10] can be described thus: qHTS assay to test for compound auto fluorescence at 590 nm (red) in HEK293 cells (AID 720679). To be noted: red autofluorescence 540/590 nm; series mostly up to 91.3 µM. The method, boiled down:
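We plated HEK293 cells in 10% dialyzed FBS medium, let them adhere for 4-5 hr, then added 23 nL compound. Overnight at 37C and 5% CO2 preceded fluorescence measurement at 540/590nm.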

On to `FC(F)(F)c1ccc(Cl)cc1`, for which the Potency entry in test [1], in test [2], in test [3], in test [4], in test [5] and in [6] was “inactive” throughout. Further, the compound was called inactive in [7], in test [8], in test [9] and in test [10].
Turning to `N#Cc1cccc(C#N)c1`, the Potency entry in test [1], in [2], in test [3], in [4], in [5] and in test [6] was “inactive” in each case. Besides, the result in test [7], in test [8], in test [9] and in [10] was inactive.
Consider `CC(=O)C1CCOC1=O` (stereo unspecified), for which the Potency entry in test [1], in test [2], in test [3], in [4], in test [5] and in test [6] was “inactive” throughout. The outcome in test [7], in test [8], in [9] and in test [10] was inactive.
Take `Cc1ccc(N=C=O)cc1N=C=O`: the Potency entry in test [1], in test [2], in test [3], in test [4] and in [5] was “inactive” throughout. Moreover, in [6], the Potency is 19.8 µM (active). For the same compound, the call in [7], in test [8], in test [9] and in [10] was inactive.
On to `c1ccc2c(c1)CCCC2`, for which the Potency result in test [1], in test [2], in test [3], in [4] and in test [5] was “inactive” throughout. The outcome in test [7], in [8], in test [9] and in test [10] was inactive.
Take `CCCOC(=O)c1ccccc1C(=O)OCCC`: the Potency result in [1], in test [2], in test [3], in test [4] and in test [5] was “inactive” each time. Besides, the call in [7], in test [8], in [9] and in test [10] was inactive.
For `ClCCOCCCl`, the Potency result in test [1], in test [2], in test [3], in test [4], in test [5] and in [6] was “inactive” each time. Also, the compound was called inactive in test [7], in test [8], in test [9] and in test [10].
With `CC(C)c1cccc(C(C)C)c1O`, the Potency entry in [1], in test [2], in test [3], in test [4] and in test [5] was “inactive” each time. For the same compound, in test [6], the Potency is 54.3 µM (active) and 61.1 µM (active). Further, the compound was called inactive in test [7], in test [8], in test [9] and in [10].
As for `CN(C)C(=O)Nc1cccc(C(F)(F)F)c1`, the Potency entry in test [1], in [2], in test [3], in [4], in [5] and in test [6] was “inactive” throughout. Further, the result in test [7], in test [8], in test [9] and in [10] was inactive.
As for `Cc1cccc(C)c1NC(=O)CN1CCCC1=O`, the Potency result in [1], in test [2], in test [3], in test [4], in [5] and in test [6] was “inactive” in each case. In addition, the result in test [7], in [8], in test [9] and in test [10] was inactive.
As for `Cc1ccc(N)cc1`, the Potency entry in [1], in [2], in [3], in test [4], in test [5] and in test [6] was “inactive” in each case. Further, the call in [7], in [8], in test [9] and in test [10] was inactive.
As for `Cl[C@H]1OCCO[C@@H]1Cl`, the Potency entry in test [1], in test [2], in test [3], in test [4], in test [5] and in test [6] was “inactive” in each case. For the same compound, the call in test [7], in test [8], in [9] and in test [10] was inactive.
Consider `Nc1cccc(Cl)c1`, for which the Potency result in test [1], in [2], in test [3], in test [4], in [5] and in test [6] was “inactive” throughout. Besides, the call in test [7], in test [8], in test [9] and in test [10] was inactive.
For the compound `CCOP(=S)(OCC)Oc1cc(C)nc(C(C)C)n1`, the Potency result in test [1], in [2] and in test [4] was “inactive” throughout. The Potency result is “inactive and 61.1 µM (active)” in test [3]; “inactive and 48.6 µM (active)” in test [5]; “inactive and 30.6 µM (active)” in test [6]. The result in test [7], in [8], in [9] and in test [10] was inactive.
Take `CN(C)NC(=O)CCC(=O)O`: the Potency result in test [1], in test [3], in test [5] and in test [6] was “inactive” in each case. The compound was called inactive in test [7], in [8], in test [9] and in [10].
In the case of `CNC(=O)O/N=C/C(C)(C)S(C)=O` (stereo unspecified), the Potency result in test [2], in [3], in test [4], in [5] and in test [6] was “inactive” in each case. For the same compound, the compound was classed as inactive in test [7], in test [8], in [9] and in test [10].
As for `CCCCCCCCCCCCCCCCCC(=O)O`, the Potency entry in test [4] and in test [5] was “inactive” in each case. In addition, in [6], the Potency entry was “inactive and 54.1 µM (active)”. The call in test [7], in [8], in test [9] and in test [10] was inactive.
As to `CN(C)C(=O)Cl`, the Potency entry in [2], in [3], in test [4], in test [5] and in test [6] was “inactive” each time. Besides, the compound was classed as inactive in [7], in test [8], in test [9] and in test [10].
`O=C(O)c1cc(Oc2ccc(C(F)(F)F)cc2Cl)ccc1[N+](=O)[O-]`: the Potency result in [2], in test [3], in test [4], in test [5] and in test [6] was “inactive” throughout. Besides, the call in [7], in [8], in [9] and in [10] was inactive.
`OC[C@@H](O)[C@H]1O[C@@H]2O[C@H](C(Cl)(Cl)Cl)O[C@@H]2[C@H]1O`: the Potency result in test [2], in [4], in test [5] and in [6] was “inactive” throughout. Moreover, the outcome in test [7], in test [8], in test [9] and in [10] was inactive.
Turning to `C[C@]12CC[C@H](O)CC1=CC[C@@H]1[C@@H]2CC[C@]2(C)C(=O)CC[C@@H]12`, the Potency entry in [2], in [3], in test [4] and in test [5] was “inactive” in each case. In addition, the compound was classed as inactive in [7], in [8], in test [9] and in test [10].
